Compound activity as filed in PubChem.
HepG2 viability: HepG2 cytotoxicity, counter-screen for TGF-b inhibitors | hit rate 0.76% among 410,000 | AID 588856 | Potency, µM (top dose mostly 46.1 µM), without a hit: at the top dose activity change, negative = cytotoxicity, hits mostly cytotoxic | HepG2 CAGA-GFP viability, ATP luminescence, 18 h
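CellTiter-Glo luminescence gave cytotoxicity after 18 hours at 37 degrees C. The cells were HepG2 CAGA-GFP in 1% FBS DMEM, stimulated with 500 pg/mL TGF-beta after compound addition. %Activity was normalised to no-cell wells (complete cell-killing) and DMSO (no toxicity), and curves were fitted and classified.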
ATXN2 expr inh: reduces ATXN2 reporter expression in HEK-293 cells. HEK-293 ATXN2-luciferase reporter, luminescence, 24 h. Potency, µM (doses to about 57 µM), without a hit: at the highest dose activity change, negative = inhibition, most hits filed as inhibitors. hit rate 0.72% among 360,000; note: % is set by controls: 0 for no effect and ±100 for the full control effect; nearly all actives have a fitted effect of over 55% in size
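ATXN2-luciferase reporter cells (luciferase flanked by upstream and downstream ATXN2 gene portions) were treated 24 h at 37 °C with compounds at up to 57 uM. SteadyGlo luminescence gave expression; GF-AFC fluorescence gave viability.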
S2 tox: reduces viability in counter-screen for ATXN expression inhibitors | S2 cells (HEK-293 line with an ATXN2-luciferase reporter) viability, CellTiter-Fluor protease fluorescence, 24 h | Potency, µM (highest dose often 56.7 µM), usual class: cytotoxic | hit rate 0.49% among 400,000; note: nearly all actives have a fitted effect of over 40% in size
HT1080 IDH1KD tx: kills HT-1080 cells with IDH1 knockdown; HT-1080 IDH1 knockdown viability, ATP luminescence, 48 h; Potency, µM (series often up to 46.1 µM), without a hit: top-dose activity, negative = toxicity, actives largely listed as cytotoxic; hit rate 2% among 360,000; AID 686971;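 note: 0% = DMSO wells and -100% = cell-free medium wells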
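Viability of IDH1-knockdown HT-1080 fibrosarcoma cells was assessed by CellTiter-Glo after 48 h at 37 °C with titrated compound; concentration-effect curves were classified by fit quality and response size.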
TGFb inhibitor: inhibitors of TGF-b signaling; HepG2 CAGA-GFP TGF-b/SMAD3 reporter, GFP fluorescence, 18 h; TGF-beta stimulated, 500 pg/mL final; Potency, µM (series often up to 46.1 µM), for inactives: at the top dose activity, negative = inhibition, actives largely listed as inhibitors; hit rate 1.2% among 410,000; note: % is set by controls: 0 for no effect and ±100 for the full control effect; nearly all actives have a fitted effect of over 65% in size
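First, reporter cells (HEPG2 CAGA-GFP) rested 2 h at 37 degrees C. Next, compounds were pinned in and TGF-beta added to 500 pg/mL final. After 18 h, GFP was imaged per cell and summed per well.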
HT1080-NT tox: kills 2HG-producing HT-1080-NT fibrosarcoma cells. HT-1080-NT fibrosarcoma viability, CellTiter-Glo ATP luminescence, 48 h. Potency, µM (series often up to 46.1 µM), for inactives: at the highest dose activity, negative = less viability, actives largely listed as cytotoxic. hit rate 1.6% among 360,000;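 note: NT is the 2HG producing partner of a matched IDH1 knockdown line; 0% = DMSO-treated cells and -100% = media-only wells without cells; nearly all actives have a fitted effect of over 55% in size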
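Read-out is CellTiter-Glo luminescence after 10 minutes at room temperature, following 48 hours' compound treatment of HT-1080-NT cells (750 cells/well, RPMI, 5% FBS, 37 degrees C).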
* = called active by the depositor; i = inactive; ? = inconclusive; nt = no result given; [ ] = remark or other dose. An excerpt weighted towards active compounds, which were near 3.8% of everything screened. Calls come from the whole dose curve; as a rule, active = well fitted curve in the direction sought with a large enough effect; inconclusive = small, poorly fitted or top-dose-only effect, or another doubt; inactive = no such curve, though single readings can be large; an effect the other way counts as inactive or inconclusive. Potency is the fitted concentration of half-maximal effect.

SMILES	HepG2 viability	ATXN2 expr inh	S2 tox	HT1080 IDH1KD tx	TGFb inhibitor	HT1080-NT tox
CSCCC(c1nnnn1Cc1ccccc1)N1CCC(n2c(=O)[nH]c3ccccc32)CC1 (stereo not given)	-16.4%	?	14.1µM*	?	?	?
Cc1ccc(C)c(S(=O)(=O)c2nnn3c2nc(N2CCN(C)CC2)c2sccc23)c1	-15.9%	nt	nt	nt	?	nt
O=C1CN2CCOC2(c2ccccc2Cl)c2cc(Cl)ccc2N1 (stereo not given)	nt	4.9%	i	nt	nt	nt
CC12CC[C@H]3[C@@H](CCC4(O)C[C@H](O)CCC34/C=N/NC(=O)c3ccccc3[N+](=O)[O-])C1(O)CCC2C1=CC(=O)OC1 (stereo not given in full)	-59.4%	?	?	?	-0.2%	?
COc1cccc(C2CC3C(=O)C=CC2N3Cc2ccccc2)c1 (stereo not given)	-17.9%	?	i	-26.3%	0.0%	-23.3%
CCCSc1cc(OC)c(CCN)cc1OC	nt	nt	i	nt	nt	nt
O=c1[nH]c2ccccc2n1C1CCN(C(c2cccs2)c2nnnn2Cc2ccccc2)CC1 (stereo not given)	-31.3%	?	nt	16.4µM*	?	18.4µM*
C/C(=C\c1ccc(N(C)C)cc1)[N+](=O)[O-]	10µM*	31.6µM*	nt	6.31µM*	?	11.2µM*
C=C1C(=O)OC2C1CCC(C)C1(O)C=CC(=O)C21C (stereo not given)	-34.6%	11.2µM*	11.2µM*	?	?	?
CC1=CC2OC3CC4OC(=O)C=CC=CC(=O)OCCC(C)C(O)C(=O)OCC2(CC1)C4(C)C31CO1 (stereo not given)	nt	?	0.0844µM*	nt	0.0%	0.164µM*
COc1ccc(NC(=O)C(Cc2ccccc2)NS(=O)(=O)c2ccc3c(c2)oc(=O)n3C)c(OC)c1 (stereo not given)	1.1%	5.0%	i	nt	-0.3%	nt
CC1COC2(c3ccccc3Cl)c3cc(Cl)ccc3NC(=O)CN12 (stereo not given)	nt	3.9%	i	nt	nt	nt
CCOC(=O)C1(c2ccccc2)CCN(CCC(=O)Nc2cccc(Br)c2)CC1	-166.5%	?	?	23.1µM*	?	18.4µM*
CCN(CC)C(=O)c1ccc(C2=CC3(CCNCC3)Oc3cccc(O)c32)cc1	nt	-4.1%	nt	nt	nt	nt
COc1ccc(S(=O)(=O)NCCc2sc3nc(-c4ccc(C)cc4)nn3c2C)cc1F	2.6%	nt	nt	nt	?	nt
CC(O)CN1CCN(CC(=O)[O-])CCN(CC(=O)[O-])CCN(CC(=O)[O-])CC1.[Gd+3] (stereo not given)	nt	7.9%	i	nt	nt	nt
O=c1[nH]c(O)c(N=Nc2cc([N+](=O)[O-])ccc2O)c(=O)[nH]1	1.3%	4.2%	9.47µM*	-18.3%	-0.7%	-2.4%
O=c1c2ccccc2nc(-c2ccccc2)n1-n1cccc1	-3.4%	-1.1%	i	2.0%	-10.2%	7.0%
COc1cc(-c2nc3ccc(Cl)cn3c2Nc2ccc3c(c2)OCCO3)ccc1O	-24.9%	-9.5%	?	nt	?	nt
Cn1nc(-c2ccccc2)nc2c(=O)n(C)c(=O)nc1-2	1µM*	nt	nt	nt	0.562µM*	nt
COC(=O)C1=C(c2cc3ccccc3o2)C[C@@H]2CC[C@H]1N2C(=O)NCc1ccccc1	-21.1%	-13.1%	?	-11.5%	?	-9.9%
Nc1ncnc2c1ncn2[C@@H]1O[C@H](COP(=O)(O)CP(=O)(O)O)[C@@H](O)[C@H]1O	-31.8%	-0.5%	i	-19.7%	1.8%	?
CC1=CC2OC3CC4OC(=O)C=CC=CC(C(C)O)OCC(O)C5(C)OC5C(=O)OCC2(CC1O)C4(C)C31CO1 (stereo not given)	-7.5%	0.112µM*	?	nt	0.159µM*	0.366µM*
COc1ccc(CCNc2nc3c(c(=O)n(C)c(=O)n3C)n2Cc2ccc(F)cc2)cc1OC	-5.8%	-16.6%	?	nt	-9.9%	nt
C[C@H]1CCC[C@H](O)CCCCCc2cc(O)cc(O)c2C(=O)O1	-58.2%	?	i	?	?	-18.4%
COc1ccc2oc(-c3cccc(NC(=O)c4ccc(C#N)cc4F)c3)nc2c1	-14.6%	0.3%	?	nt	9.5%	nt
